Hits are enriched below; roughly 7.5% of the tested compounds scored in any of these assays.
Rab9 prom act: activators of Rab9 promoter; 2.8% of 320,000 active; Huh7 Rab9 promoter-luciferase reporter, luminescence, 24 h; AID 485297; Potency, µM (series often up to 9.22 µM), without a hit: at the highest dose activation, negative = inhibition, usual class: activators; also: % of control where 0% means no effect; nearly all actives have a fitted effect of over 60% in size
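Luminescence read-out: Huh7 cells stably expressing Rab9-luciferase, treated 24 h with compound at 37 °C, then lysed with luciferase reagent for 10 min at ambient before reading.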
FLuc counter: inhibits or activates purified firefly luciferase, miR-21 counter-screen; purified FLuc, Km substrates, luminescence inhibition; Potency, µM (top dose mostly 57.5 µM), for inactives: at the highest dose activity change, negative = inhibition, hits mostly inhibitors; P08659; 6.9% of 360,000 active; AID 588342;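 also: plate controls were vehicle for no effect and reference inhibitor for full effect; nearly all actives have a fitted effect of over 55% in size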
Target sequence (P08659 whole entry, looked up): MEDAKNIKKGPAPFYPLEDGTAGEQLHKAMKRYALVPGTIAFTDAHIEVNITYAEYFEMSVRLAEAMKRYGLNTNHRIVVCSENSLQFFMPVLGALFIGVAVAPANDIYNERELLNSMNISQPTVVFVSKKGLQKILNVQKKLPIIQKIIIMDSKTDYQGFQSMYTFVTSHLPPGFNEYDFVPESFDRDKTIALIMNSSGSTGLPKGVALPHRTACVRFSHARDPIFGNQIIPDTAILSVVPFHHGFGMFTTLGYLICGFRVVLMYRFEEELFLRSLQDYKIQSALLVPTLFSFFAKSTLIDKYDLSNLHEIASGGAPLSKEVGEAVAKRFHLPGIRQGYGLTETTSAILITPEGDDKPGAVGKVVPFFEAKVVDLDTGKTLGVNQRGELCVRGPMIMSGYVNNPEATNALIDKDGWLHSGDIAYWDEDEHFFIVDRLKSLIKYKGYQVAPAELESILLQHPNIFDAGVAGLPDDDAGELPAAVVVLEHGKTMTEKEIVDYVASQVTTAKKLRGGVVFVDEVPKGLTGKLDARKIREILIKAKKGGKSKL
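Purified P. pyralis luciferase (10nM final) with 10uM D-luciferin and 10uM ATP (Km levels) in 50mM Tris acetate pH 7.5, 10mM Mg acetate, 0.01% Tween-20, 0.05% BSA; qHTS 6-point titration, ~60 µM downward; luminescence read.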
Luc counter: Kinase-Glo luciferase inhibition (counter-screen). Q27757. Kinase-Glo luciferase, ATP luminescence, 8 min. Potency, µM (series often up to 38.3 µM), without a hit: top-dose activity change, negative = inhibition, hits mostly inhibitors. 0.28% of 200,000 active. AID 1379; also: % is scaled to controls: 0 for no effect and ±100 for the full control effect; nearly all actives have a fitted effect of over 60% in size
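Compound is pinned into ATP-containing buffer (10 uM ATP, imidazole pH 7.2, 7 mM MgCl2). Kinase-Glo luciferase reagent is then added. Light output is recorded following an 8-min room-temperature incubation.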
SMN2 splice up: enhancers of SMN2 splice variant expression; HEK293 SMN2-luciferase splicing reporter, luminescence, 30-36 h; Potency, µM (highest dose often 46.1 µM), for inactives: at the highest dose activity change, positive = activation, actives largely listed as activators; 2.8% of 210,000 active; also: % of control where 0% means no effect; nearly all actives have a fitted effect of over 55% in size
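HEK293 cells carry an SMN2 minigene-luciferase reporter in which exon 7 inclusion puts luciferase in frame. Cells were seeded at 2000 cells/well, attached for 10-12 hours, then exposed to compounds for 30-36 hours at 37C before ONE-Glo luminescence.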
ELG1 genotox: genotoxicity induction in ELG1-luciferase HEK293T cells; HEK293T ELG1-luciferase reporter, luminescence, 16 h; Potency, µM (doses to about 46 µM), for the others: top-dose activity change, positive = activation, actives largely listed as activators; 1.3% of 330,000 active; AID 504466; also: % of control where 0% means no effect; nearly all actives have a fitted effect of over 60% in size
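Cells (2,000/well) expressing the ELG1-luciferase fusion are dosed by pin tool and kept 16 hr at 37 °C, 5% CO2. Signal comes from ONE-Glo luciferase reagent after 30 min at room temperature.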
NPC1 promoter act: activates the NPC1 promoter; Huh7 NPC1 promoter luciferase reporter, 24 h; Potency, µM (top dose mostly 9.22 µM), for the others: top-dose activation, most hits filed as activators; 2.4% of 320,000 active; also: % of control where 0% means no effect; nearly all actives have a fitted effect of over 60% in size
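Compounds in DMSO were transferred onto Huh7 NPC1-luciferase reporter cells pre-incubated 2 h; after 24 h at 37 °C, Amplite reagent was dispensed and luminescence recorded 10 min later.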
* hit, by the source's call; u = inconclusive; x = not tested or not shown; [ ] = dose if it differs, or a comment. Calls follow the shape of the dose curve; as a rule, active = well fitted curve in the direction sought with a large enough effect; inconclusive = small, poorly fitted or top-dose-only effect, or another doubt; inactive = no such curve, though single readings can be large; an effect the other way counts as inactive or inconclusive. Potency is read from the fitted curve at half-maximal effect.

SMILES	Rab9 prom act	FLuc counter	Luc counter	SMN2 splice up	ELG1 genotox	NPC1 promoter act
Cc1nc(N2CCCC2)c2c(C(=O)Nc3ccc(C)c(Cl)c3)c(C)oc2n1	x	-2%	x	x	x	x
O=C(CSc1nnc(NC(=O)c2ccco2)s1)Nc1ccccc1	1%	21µM*	-3%	u	15%	13%
O=C(O)[C@@H]1[C@H](C(=O)O)[C@H]2C(=O)C=C[C@H]1N2Cc1ccccc1	x	x	0%[7.66 µM]	-12%[9.22 µM]	x	x
C/C(=N\Nc1nccnc1Cl)c1ccc(F)cc1	u	24µM*	u	x	u	u
O=C(C[C@@H]1C/C=C\C[C@H](Cc2ccc(F)cc2)C(=O)OC[C@@H](c2ccccc2)NC1=O)NCCO	x	x	x	x	2%	x
COc1cccc2c1CCc1c-2nc2ccccc2c1C(=O)O	u	0.95µM*	x	x	u	u
Cc1ccc(-c2cc3ccccc3nc2N2CCOCC2)cc1	0%	4%	-1%	-18%	-4%	3%
COC(=O)Cc1ccc(NC(=S)N2CCCC(C)C2)cc1 (stereo not given)	u	1.5µM*	-3%	u	u	24%
C=CCc1ccc(OCCCOc2ccc(C)c(C)c2)c(OC)c1	-4%	-8%	8%	-12%	-2%	0%
CC(C)Oc1cc(O)c2c(=O)c(-c3ccc(O)cc3)coc2c1	1.4µM*	5.4µM*	-2%	7.1µM*	16µM*	0.89µM*
O=C(O)/C=C\c1cn(-c2ccccc2)nc1-c1cc2ccccc2o1	-2%	13µM*	3%	11%	8%	-1%
O=C(CC1N=C2c3ccccc3N=C(SCC(=O)Nc3ccc(F)cc3)N2C1=O)NCc1ccc2c(c1)OCO2 (stereo not given)	x	-2%	x	x	x	x
O=C(CN1C(=O)S/C(=C/c2ccncc2)C1=O)N1CCOCC1	0%	-3%	3%	6%	0%	2%
O=C(CNC(=O)c1ccc2c(c1)OCCO2)N/N=C/c1ccco1	-9%	-6%	x	x	3%	-1%
CC1(C)C=Cc2cc3ccc(=O)oc3cc2O1	u	11µM*	-2%	14µM*	u	u
O=C(NCC1CCCO1)c1cc2ccccc2cc1O (stereo not given)	u	24µM*	x	x	15%	u
Cc1ccc(Nc2nc3ccccc3c3nncn23)cc1C	x	u	x	-10%	x	x
COc1ccc(C(=O)Nc2nc(-c3cccs3)cs2)cc1	x	6.7µM*	-3%	-34%	x	x
COc1ccc(OC)c(NC(=O)C2=C(C)C(=O)OC23CCCCCC3)c1	x	0%	x	x	x	x
CCc1ccc2[nH]c(C(=O)Nc3ccc(Br)c(C)n3)cc2c1	1.4µM*	u	x	x	u	2.2µM*
CC(=O)Nc1cccc(NC(=O)c2ccc(Br)cc2)c1	u	24µM*	-1%	17%	5%	19%
COc1ccccc1/C=N/Nc1nccnc1Cl	u	12µM*	u	-21%	18µM*	27%
COc1ccc(NC(=O)c2ccccc2NC(=O)C2CCCO2)cc1 (stereo not given)	u	-10%	-2%	20µM*	u	26%
Cc1ccc(CN2C(=O)C(O)(CC(=O)c3ccc(C)cc3)c3ccccc32)cc1 (stereo not given)	x	u	x	-8%	x	x
CC1CCc2c(sc(NC(=O)c3ccc(Cl)cc3Cl)c2C#N)C1 (stereo not given)	x	4%	x	0%	x	x
SMILES	Rab9 prom act	FLuc counter	Luc counter	SMN2 splice up	ELG1 genotox	NPC1 promoter act
O=C(N=C1SCC(=O)N1c1ccccc1Cl)c1ccccc1	2µM*	u	1%	13µM*	u	u
O=C(NCc1ccccc1Cl)c1ccc2ccccc2n1	u	15µM*	x	x	u	u
COCCn1cnc2c1c(=O)n(CC(=O)OCC(=O)NCC(F)(F)F)c(=O)n2Cc1ccccc1	7%	3%	x	x	1%	-3%
O=C(NNC(=O)c1ccccc1O)c1cc2ccccc2o1	u	27µM*	x	x	u	4.5µM*
Cc1ccc(Cl)cc1N1CCN(S(=O)(=O)c2c(C)[nH]c(C)c2C(=O)N2CCCCC2)CC1	-3%	6%	x	x	-3%	-3%
c1ccc(CNc2ccc3ccccc3n2)nc1	u	4.8µM*	u	u	u	2.2µM*
COC(=O)c1ccc(NC(=O)c2ccccc2N(C)S(C)(=O)=O)cc1	-5%	0%	-2%	21%	0%	1%
N#Cc1c(NC(=O)c2cccnc2)sc2c1CCC2	-5%	9.5µM*	-6%	3%	u	-16%
CCOc1cnc(-c2c(-c3c(F)cccc3Cl)noc2C)o1	-4%	4%	6%	-68%	1%	-5%
COC(=O)CNC(=O)CNC(=O)c1nn(-c2ccc(OC)c(Cl)c2)c(=O)c2ccccc12	2%	1%	3%	-11%	-1%	-8%
CCC(Cc1ccccc1)NC(=O)c1ccc2nc(N3CCC(C)CC3)sc2c1 (stereo not given)	x	12µM*	x	-11%	x	x
CCN(CC)C(=O)C1CCCN(c2ncnc3c2cnn3-c2ccc(Cl)cc2)C1 (stereo not given)	-5%	17µM*	x	x	-10%	-8%
CC(=O)c1cc(C#N)c(SCc2ccccc2C#N)nc1C	3%	15µM*	-4%	13%	0%	0%
CC(NC(=O)c1ccc(C23CC4CC(CC(C4)C2)C3)cc1)C(=O)O (stereo not given)	1%	19µM*	0%	10%	-2%	0%
CN(C)S(=O)(=O)N1CCC(Oc2cccc(C(=O)NC3CCOC3)c2)CC1 (stereo not given)	-5%	-19%	x	x	0%	-4%
CC(C)Oc1ccc(Cc2cnc(=S)[nH]c2N)cc1	-3%	3%	0%	u	2%	-4%
O=C1CCC(C(=O)N2CCCC(Nc3ccc(F)cc3)C2)=NN1 (stereo not given)	3%	-2%	x	x	2%	2%
CCc1cccc(C)c1NC(=O)CSc1nc(C)c(C)o1	5%	1%	x	x	-3%	2%
Cc1ccc(NC(=S)N/N=C/c2c(C)[nH]c3ccccc23)cc1	-1%	19µM*	5%	-27%	1%	0%
COc1cc2c(cc1OC)/C(=C/C(=O)c1ccccc1)NCC2	-2%	-18%	x	x	12%	22%
COC(=O)C1CCN(Cc2cn(Cc3ccccc3)nc2-c2cc3ccccc3o2)CC1	0%	0%	6%	x	-7%	0%
N#Cc1ccc2c(c1)C[C@]1(CCCCN3C(=O)c4ccccc4C3=O)Oc3c(c(=O)oc4ccccc34)C2O1	0%[1.84 µM]	2%[11.5 µM]	x	x	x	-7%[1.84 µM]
Cc1ccc(S(=O)(=O)Nc2cc(=O)[nH]c(SCC(=O)Nc3cccc(C)c3)n2)cc1	-1%	19µM*	x	x	-7%	0%
